# Results from PubChem BioAssay (EPA / NIEHS).
# Values joined by “and” are separate entries in the source; they are usually repeats but may differ in a detail not shown here. Equal entries are not always repeated. Inconclusive results are not listed. Where a structure was tested more than once in an assay, its records may differ in their call. Active and inactive are the calls of the source. How the source made its calls, unless noted: active means hit-call score of the fitted dose curve at least 0.9, where 1 is the maximum; inactive means score below 0.9.
# Legend:
# [1] = BSK_3C_VCAM1: BioMAP Diversity Plus: 3C Assay for Vascular cell adhesion molecule 1 (VCAM1) Biomarker Activity (AID 2282999); settings: BioMAP 3C HUVEC, VCAM1 ELISA, cytokine-stimulated; actives raise or lower the signal
# Procedure, shortened: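 Human umbilical vein endothelial cells (3C system), biomarker read by ELISA 24 h after dosing; bidirectional fit against DMSO baseline. Cytotoxicity tracked by SRB total-protein staining in parallel cultures at biomarker time.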
# [2] = BSK_4H_Eotaxin3: BioMAP Diversity Plus: 4H Assay for Eotaxin 3 Biomarker Activity (AID 2283000); settings: primary human endothelial cells (HUVEC); actives raise or lower the signal;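 on outcome: CCL26 protein level quantified by ELISA in parallel with SRB cytotoxicity check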
# Procedure, shortened: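 Chemicals were added to human umbilical vein endothelium cultures, and Eotaxin-3 was quantified by ELISA at 24 h. Values were derived by bidirectional fitting with DMSO serving as negative control and activity baseline.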
# [3] = target: human Peroxisome Proliferator-activated Receptor alpha (PPARa), PPARA (gene 5465) (UniProt Q07869); assay: ATG_PPARa_TRANS: Attagene TRANS-FACTORIAL HepG2 Assay for human Peroxisome Proliferator-activated Receptor alpha (PPARa) (AID 2283001; active means hit-call score of the fitted dose curve at least 0.9, where 1 is the maximum)
# Chain of human Peroxisome Proliferator-activated Receptor alpha (PPARa), PPARA (gene 5465) (Q07869 whole entry, looked up, the tested form may be a part): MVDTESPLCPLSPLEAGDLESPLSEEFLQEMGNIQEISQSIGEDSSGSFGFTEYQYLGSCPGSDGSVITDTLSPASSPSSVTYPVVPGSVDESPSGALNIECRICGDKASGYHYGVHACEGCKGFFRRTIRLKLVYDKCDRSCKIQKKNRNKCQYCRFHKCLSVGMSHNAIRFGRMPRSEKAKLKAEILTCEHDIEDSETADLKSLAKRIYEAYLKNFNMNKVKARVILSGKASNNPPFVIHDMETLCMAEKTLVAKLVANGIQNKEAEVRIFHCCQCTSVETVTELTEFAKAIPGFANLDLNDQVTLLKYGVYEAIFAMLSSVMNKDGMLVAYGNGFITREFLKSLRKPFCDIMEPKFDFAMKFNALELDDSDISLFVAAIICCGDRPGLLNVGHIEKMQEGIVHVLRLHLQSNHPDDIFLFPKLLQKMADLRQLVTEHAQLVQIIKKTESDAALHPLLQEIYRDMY
# Procedure, shortened: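 HepG2 cells transiently transfected with multiplexed GAL4-UAS reporters driven by exogenous chimeric NR-Gal4 proteins; reporter mRNA measured after 24 h dosing. Read-out by RT-PCR, 6-FAM labelling, HpaI digestion and capillary electrophoresis; gain of signal versus DMSO.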
# [4] = target: human Peroxisome Proliferator-activated Receptor delta (PPARd), PPARD (gene 5467) (UniProt Q03181); assay: ATG_PPARd_TRANS: Attagene TRANS-FACTORIAL HepG2 Assay for human Peroxisome Proliferator-activated Receptor delta (PPARd) (AID 2283002; active means hit-call score of the fitted dose curve at least 0.9, where 1 is the maximum)
# Chain of human Peroxisome Proliferator-activated Receptor delta (PPARd), PPARD (gene 5467) (Q03181 whole entry, looked up, the tested form may be a part): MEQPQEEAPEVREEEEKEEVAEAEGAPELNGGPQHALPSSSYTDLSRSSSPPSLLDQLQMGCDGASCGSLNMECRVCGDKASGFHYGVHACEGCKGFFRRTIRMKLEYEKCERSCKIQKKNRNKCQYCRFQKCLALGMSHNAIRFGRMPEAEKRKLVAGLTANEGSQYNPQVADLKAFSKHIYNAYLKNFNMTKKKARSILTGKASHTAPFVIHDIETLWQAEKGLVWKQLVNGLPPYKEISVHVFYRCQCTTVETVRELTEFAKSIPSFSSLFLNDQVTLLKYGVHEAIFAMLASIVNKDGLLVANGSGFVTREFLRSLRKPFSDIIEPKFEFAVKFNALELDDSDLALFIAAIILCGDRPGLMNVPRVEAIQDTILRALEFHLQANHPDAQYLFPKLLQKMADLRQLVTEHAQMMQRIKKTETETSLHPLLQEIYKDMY
# Procedure, shortened: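 HepG2 cells transiently transfected with GAL4-UAS multiplexed reporter units driven by exogenous chimeric NR-GAL4 proteins; 24 h compound exposure. Reporter mRNA measured by RT-PCR, 6-FAM primer extension, HpaI digestion and capillary electrophoresis; gain of signal fitted relative to DMSO.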
# [5] = read-out: Intercellular Adhesion Molecule 1 (ICAM1), ICAM1 (gene 3383); assay: BSK_3C_ICAM1: BioMAP Diversity Plus: 3C Assay for Intercellular Adhesion Molecule 1 (ICAM1) Biomarker Activity (AID 2283003); settings: primary human endothelial cells (HUVEC); actives raise or lower the signal
# Procedure, shortened: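 HUVEC primary cells stimulated under 3C conditions; ICAM1 measured by ELISA 24 h after compound dosing. Curves fitted bidirectionally against the DMSO baseline. Overt cytotoxicity checked by SRB staining of parallel cultures.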
# [6] = target: human Retinoic Acid Receptor beta (RARb), RARB (gene 5915) (UniProt P10826); assay: ATG_RARb_TRANS: Attagene TRANS-FACTORIAL HepG2 Assay for human Retinoic Acid Receptor beta (AID 2283004; active means hit-call score of the fitted dose curve at least 0.9, where 1 is the maximum)
# Chain of human Retinoic Acid Receptor beta (RARb), RARB (gene 5915) (P10826 whole entry, looked up): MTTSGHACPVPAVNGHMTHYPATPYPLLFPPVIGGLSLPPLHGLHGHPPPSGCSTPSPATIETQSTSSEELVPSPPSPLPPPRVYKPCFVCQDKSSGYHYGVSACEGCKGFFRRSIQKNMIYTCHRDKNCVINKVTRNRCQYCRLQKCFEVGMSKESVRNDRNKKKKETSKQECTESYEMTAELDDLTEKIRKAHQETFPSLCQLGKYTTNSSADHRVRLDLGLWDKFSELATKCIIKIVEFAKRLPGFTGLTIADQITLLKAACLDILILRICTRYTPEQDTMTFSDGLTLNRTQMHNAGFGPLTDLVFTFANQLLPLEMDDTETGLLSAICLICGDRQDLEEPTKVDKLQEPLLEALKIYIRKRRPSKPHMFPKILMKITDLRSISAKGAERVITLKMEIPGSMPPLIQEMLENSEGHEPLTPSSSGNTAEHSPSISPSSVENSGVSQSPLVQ
# Procedure, shortened: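 Transient transfection of HepG2 with multiple reporter units → chemical dosing, 24 h → total RNA isolation → RT with oligo(dT) → reporter-specific PCR, 6-FAM primer extension, HpaI digest → capillary electrophoresis. Positive direction vs DMSO control.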
# [7] = target: Retinoic acid receptor alpha (Homo sapiens) (UniProt P10276); assay: ATG_RARa_TRANS: Attagene TRANS-FACTORIAL HepG2 Assay for human Retinoic Acid Receptor alpha (RARa) (AID 2283005; active means hit-call score of the fitted dose curve at least 0.9, where 1 is the maximum)
# Chain of Retinoic acid receptor alpha (Homo sapiens) (P10276 whole entry, looked up, the tested form may be a part): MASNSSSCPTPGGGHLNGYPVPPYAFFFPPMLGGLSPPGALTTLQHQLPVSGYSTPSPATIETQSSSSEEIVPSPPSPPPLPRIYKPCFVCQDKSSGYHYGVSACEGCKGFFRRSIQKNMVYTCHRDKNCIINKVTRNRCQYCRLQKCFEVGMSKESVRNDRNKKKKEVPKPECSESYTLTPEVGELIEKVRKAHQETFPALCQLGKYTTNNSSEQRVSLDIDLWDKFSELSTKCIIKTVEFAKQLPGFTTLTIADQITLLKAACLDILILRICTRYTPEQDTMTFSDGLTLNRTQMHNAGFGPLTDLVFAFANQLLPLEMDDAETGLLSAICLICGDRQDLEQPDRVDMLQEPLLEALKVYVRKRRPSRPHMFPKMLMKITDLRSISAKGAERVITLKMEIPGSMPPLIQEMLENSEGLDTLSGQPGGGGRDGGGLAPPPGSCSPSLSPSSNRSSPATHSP
# Procedure, shortened: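 HepG2 transiently transfected with multiplex GAL4-UAS reporter units including a human RARa–GAL4 chimera; 24 h compound exposure. Reporter mRNA quantified by RT-PCR, 6-FAM labeling and capillary electrophoresis; gain of signal versus DMSO.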
# [8] = BSK_3C_Proliferation: Cell Proliferation Assessment in the BioMAP Diversity Plus: 3C Assay (AID 2283006); settings: primary human endothelial cells (HUVEC);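 on AC50: potency may reflect either rise or fall in cell number versus DMSO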
# Procedure, shortened: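 Subconfluent HUVEC (3C system) cultured with chemical; relative cell number read at 48 h by sulforhodamine B total-protein staining (0.1% SRB after 10% TCA fixation, 560 nm). Bidirectional fit relative to DMSO.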
# [9] = target: Peroxisome proliferator-activated receptor gamma (Homo sapiens) (UniProt P37231); assay: ATG_PPARg_TRANS: Attagene TRANS-FACTORIAL HepG2 Assay for human Peroxisome Proliferator-activated Receptor-gamma (PPARg) (AID 2283007; active means hit-call score of the fitted dose curve at least 0.9, where 1 is the maximum)
# Chain of Peroxisome proliferator-activated receptor gamma (Homo sapiens) (P37231 whole entry, looked up, the tested form may be a part): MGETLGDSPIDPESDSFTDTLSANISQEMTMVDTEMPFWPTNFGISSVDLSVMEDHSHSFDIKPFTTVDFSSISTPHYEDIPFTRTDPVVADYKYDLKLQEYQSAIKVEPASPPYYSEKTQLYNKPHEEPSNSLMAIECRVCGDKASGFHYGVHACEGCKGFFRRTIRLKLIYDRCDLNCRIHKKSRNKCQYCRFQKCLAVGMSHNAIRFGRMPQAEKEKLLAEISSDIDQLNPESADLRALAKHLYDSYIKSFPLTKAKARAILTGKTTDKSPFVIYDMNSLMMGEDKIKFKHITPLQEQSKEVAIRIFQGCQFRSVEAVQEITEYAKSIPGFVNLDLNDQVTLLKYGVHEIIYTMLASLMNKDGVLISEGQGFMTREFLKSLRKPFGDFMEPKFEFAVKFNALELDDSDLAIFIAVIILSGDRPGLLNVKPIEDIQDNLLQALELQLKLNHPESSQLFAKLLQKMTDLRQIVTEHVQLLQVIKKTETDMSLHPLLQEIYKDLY
# Procedure, shortened: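 Transient transfection of HepG2 with GAL4-UAS-driven reporter units; chemical dosing 24 h; total RNA → oligo(dT) RT → PCR with reporter primers → 6-FAM primer extension → HpaI digest 2 h 37 C → capillary electrophoresis. Positive direction vs DMSO.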
# [10] = target: Nuclear receptor subfamily 1 group I member 2 (Homo sapiens) (UniProt O75469); assay: ATG_PXR_TRANS: Attagene TRANS-FACTORIAL HepG2 Assay for human Pregnane X Receptor (PXR) (AID 2283008; active means hit-call score of the fitted dose curve at least 0.9, where 1 is the maximum)
# Chain of Nuclear receptor subfamily 1 group I member 2 (Homo sapiens) (O75469 whole entry, looked up, the tested form may be a part): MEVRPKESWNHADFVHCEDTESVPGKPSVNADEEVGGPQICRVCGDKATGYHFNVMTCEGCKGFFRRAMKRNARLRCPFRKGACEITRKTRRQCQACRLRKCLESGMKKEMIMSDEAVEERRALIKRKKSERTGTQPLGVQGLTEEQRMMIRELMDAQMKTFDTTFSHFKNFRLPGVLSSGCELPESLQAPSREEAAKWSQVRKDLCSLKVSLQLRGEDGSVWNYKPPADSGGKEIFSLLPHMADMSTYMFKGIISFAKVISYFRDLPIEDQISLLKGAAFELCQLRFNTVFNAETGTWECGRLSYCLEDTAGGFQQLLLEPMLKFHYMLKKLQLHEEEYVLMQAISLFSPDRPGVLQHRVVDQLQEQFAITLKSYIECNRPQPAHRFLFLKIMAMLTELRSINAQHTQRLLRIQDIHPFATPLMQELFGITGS
# Procedure, shortened: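 Fluorescence intensity of FAM-labelled, HpaI-digested reporter amplicons, separated by capillary electrophoresis, quantifies induction. HepG2 cells with PXR-Gal4 trans-reporter system were exposed 24 h; DMSO defines baseline.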
# [11] = target: human Retinoic Acid Receptor gamma (RARg), RARG (gene 5916) (UniProt P13631); assay: ATG_RARg_TRANS: Attagene TRANS-FACTORIAL HepG2 Assay for human Retinoic Acid Receptor gamma (RARg) (AID 2283009; active means hit-call score of the fitted dose curve at least 0.9, where 1 is the maximum)
# Chain of human Retinoic Acid Receptor gamma (RARg), RARG (gene 5916) (P13631 whole entry, looked up, the tested form may be a part): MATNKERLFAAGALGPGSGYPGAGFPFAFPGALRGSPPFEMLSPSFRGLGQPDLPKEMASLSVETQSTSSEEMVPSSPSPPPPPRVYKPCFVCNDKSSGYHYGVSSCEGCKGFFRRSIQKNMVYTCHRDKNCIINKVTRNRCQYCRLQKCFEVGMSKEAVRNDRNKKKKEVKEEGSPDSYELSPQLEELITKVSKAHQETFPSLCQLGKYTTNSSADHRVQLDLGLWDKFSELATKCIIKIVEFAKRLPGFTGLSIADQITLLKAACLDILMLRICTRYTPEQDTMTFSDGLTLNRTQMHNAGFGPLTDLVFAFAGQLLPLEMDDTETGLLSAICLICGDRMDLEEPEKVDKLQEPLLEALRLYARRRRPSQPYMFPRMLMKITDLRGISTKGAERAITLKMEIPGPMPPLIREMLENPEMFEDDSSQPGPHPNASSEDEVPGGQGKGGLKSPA
# Procedure, shortened: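 HepG2 transiently transfected with GAL4-UAS reporter units and chimeric NR-Gal4 constructs; 24 h compound exposure. Reporter mRNA quantified by RT-PCR, FAM labeling, HpaI digestion and capillary electrophoresis; gain-of-signal versus DMSO.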
# [12] = target: human RAR-related Orphan Receptor gamma (RORg), RORC (gene 6097) (UniProt P51449); assay: ATG_RORg_TRANS: Attagene TRANS-FACTORIAL HepG2 Assay for human RAR-related Orphan Receptor gamma (RORg) (AID 2283011; active means hit-call score of the fitted dose curve at least 0.9, where 1 is the maximum)
# Procedure, shortened: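 First, HepG2 liver cells were transfected with GAL4-UAS-driven reporter constructs and the RORg-Gal4 fusion. Next, they were treated with chemical for 24 h. Finally, reporter mRNA was quantified by RT-PCR and capillary electrophoresis, with upward activity fitted against DMSO.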
# [13] = target: Retinoic acid receptor RXR-alpha (Homo sapiens) (UniProt P19793); assay: ATG_RXRa_TRANS: Attagene TRANS-FACTORIAL HepG2 Assay for human Retinoid X Receptor alpha (RXRa) (AID 2283012; active means hit-call score of the fitted dose curve at least 0.9, where 1 is the maximum)
# Procedure, shortened: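 HepG2 cells transiently transfected with GAL4-UAS reporter units and chimeric RXRa-Gal4 protein, treated 24 h. Reporter mRNA measured by RT-PCR, fluorescent labelling, HpaI digestion and capillary electrophoresis. Induction fitted against DMSO.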
# [14] = target: human Retinoid X Receptor beta (RXRb), RXRB (gene 6257) (UniProt P28702); assay: ATG_RXRb_TRANS: Attagene TRANS-FACTORIAL HepG2 Assay for human Retinoid X Receptor beta (RXRb) (AID 2283013; active means hit-call score of the fitted dose curve at least 0.9, where 1 is the maximum)
# Chain of human Retinoid X Receptor beta (RXRb), RXRB (gene 6257) (P28702 whole entry, looked up, the tested form may be a part): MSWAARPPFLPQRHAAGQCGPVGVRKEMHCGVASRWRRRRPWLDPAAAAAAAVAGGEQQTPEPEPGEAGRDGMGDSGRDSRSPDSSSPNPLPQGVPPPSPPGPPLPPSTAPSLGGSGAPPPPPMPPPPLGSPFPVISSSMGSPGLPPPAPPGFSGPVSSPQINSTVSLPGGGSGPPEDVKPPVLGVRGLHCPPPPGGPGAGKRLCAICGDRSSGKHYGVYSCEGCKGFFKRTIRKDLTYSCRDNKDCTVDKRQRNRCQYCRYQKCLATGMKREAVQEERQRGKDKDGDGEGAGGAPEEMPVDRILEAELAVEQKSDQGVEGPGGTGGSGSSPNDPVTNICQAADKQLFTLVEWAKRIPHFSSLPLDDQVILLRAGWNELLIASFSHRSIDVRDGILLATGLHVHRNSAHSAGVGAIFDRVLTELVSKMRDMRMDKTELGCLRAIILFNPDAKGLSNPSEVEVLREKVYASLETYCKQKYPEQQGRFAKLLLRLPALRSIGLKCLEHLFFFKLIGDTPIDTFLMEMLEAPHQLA
# Procedure, shortened: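 HepG2 cells were transiently transfected with multiplexed GAL4-UAS reporters and a chimeric RXRb-Gal4 construct, then exposed for 24 h. Reporter mRNA was quantified by RT-PCR, FAM labeling, HpaI digestion and capillary electrophoresis; gain of signal was scored against DMSO.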
# [15] = target: human Thyroid Receptor alpha (THRa1), THRA (gene 7067) (UniProt P10827); assay: ATG_THRa1_TRANS: Attagene TRANS-FACTORIAL HepG2 Assay for human Thyroid Receptor alpha (THRa1) (AID 2283014; active means hit-call score of the fitted dose curve at least 0.9, where 1 is the maximum)
# Chain of human Thyroid Receptor alpha (THRa1), THRA (gene 7067) (P10827 whole entry, looked up, the tested form may be a part): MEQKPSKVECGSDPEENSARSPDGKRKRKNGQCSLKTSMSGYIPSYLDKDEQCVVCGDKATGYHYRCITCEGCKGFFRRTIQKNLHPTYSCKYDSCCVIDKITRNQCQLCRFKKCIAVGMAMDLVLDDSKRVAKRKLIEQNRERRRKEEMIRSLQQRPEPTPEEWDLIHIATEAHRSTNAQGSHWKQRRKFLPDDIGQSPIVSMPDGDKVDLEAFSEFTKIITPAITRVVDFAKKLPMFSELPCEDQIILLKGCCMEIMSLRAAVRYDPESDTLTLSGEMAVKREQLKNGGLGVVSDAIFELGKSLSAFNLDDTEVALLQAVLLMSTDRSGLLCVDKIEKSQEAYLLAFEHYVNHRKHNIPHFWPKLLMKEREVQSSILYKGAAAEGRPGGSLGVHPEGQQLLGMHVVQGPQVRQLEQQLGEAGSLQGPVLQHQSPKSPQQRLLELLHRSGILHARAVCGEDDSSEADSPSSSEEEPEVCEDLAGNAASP
# Procedure, shortened: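 Reporter transcript induction, read by capillary electrophoresis of 6-FAM-labelled RT-PCR products, reflects activity of a transfected THRa1-Gal4 fusion in HepG2 liver cells. Cells were dosed for 24 h; activity was fitted in the positive direction against DMSO.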
# [16] = read-out: E-selectin (Homo sapiens) (UniProt P16581); assay: BSK_3C_Eselectin: BioMAP Diversity Plus: 3C Assay for Eselectin Biomarker Activity (AID 2283015); settings: primary human endothelial cells (HUVEC); actives raise or lower the signal;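 on outcome: cell surface E-selectin protein quantified by ELISA 24 h after dosing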
# Procedure, shortened: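 ELISA read-out of E-selectin on endothelial monolayers after 24 h chemical treatment. Human umbilical vein primary cells served as the system, with DMSO defining baseline activity for bidirectional fitting.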
# [17] = read-out: Interleukin-1 alpha (IL1a), IL1A (gene 3552); assay: BSK_BE3C_IL1a: BioMAP Diversity Plus: BE3C Assay for Interleukin-1 alpha (IL1a) Biomarker Activity (AID 2283016); settings: primary human bronchial epithelial cells; actives raise or lower the signal
# Procedure, shortened: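 Human primary bronchial epithelial cells, 24 h chemical exposure; IL-1a quantified by ELISA, fitted bidirectionally against DMSO. Cytotoxicity assessed in parallel by SRB total-protein staining at the time of measurement.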
# [18] = read-out: Monocyte Chemoattractant Protein-1 (MCP1), CCL2 (gene 6347); assay: BSK_3C_MCP1: BioMAP Diversity Plus: 3C Assay for Monocyte Chemoattractant Protein-1 (MCP1) Biomarker Activity (AID 2283017); settings: primary human endothelial cells (HUVEC); actives raise or lower the signal
# Procedure, shortened: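 ELISA read-out of MCP-1 from human umbilical vein endothelial cell cultures harvested 24 h post-dosing. Gain or loss of signal was fitted relative to DMSO.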
# [19] = read-out: Human Leukocyte Antigen - DR isotype (HLADR), HLA-DRA (gene 3122); assay: BSK_3C_HLADR: BioMAP Diversity Plus: 3C Assay for Human Leukocyte Antigen - DR isotype (HLADR) Biomarker Activity (AID 2283019); settings: primary human endothelial cells (HUVEC); actives raise or lower the signal;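 on outcome: ELISA of cell-surface HLA-DR on HUVEC 24 h after dosing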
# Procedure, shortened: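 ELISA readout of surface HLA-DR on human umbilical vein endothelium, taken 24 h after chemical treatment. Gain- and loss-of-signal were both fitted relative to DMSO.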
# [20] = read-out: Monocyte Chemoattractant Protein-1 (MCP1), CCL2 (gene 6347); assay: BSK_4H_MCP1: BioMAP Diversity Plus: 4H Assay for Monocyte Chemoattractant Protein-1 (MCP1) Biomarker Activity (AID 2283018); settings: primary human endothelial cells (HUVEC); actives raise or lower the signal
# Procedure, shortened: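 Human umbilical vein endothelial cells (4H system) exposed to chemicals for 24 h in 96-well format. MCP-1 measured by ELISA; bidirectional fitting against DMSO, with SRB total-protein staining in parallel cultures for cytotoxicity.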
# Chain of E-selectin (Homo sapiens) (P16581 whole entry, looked up): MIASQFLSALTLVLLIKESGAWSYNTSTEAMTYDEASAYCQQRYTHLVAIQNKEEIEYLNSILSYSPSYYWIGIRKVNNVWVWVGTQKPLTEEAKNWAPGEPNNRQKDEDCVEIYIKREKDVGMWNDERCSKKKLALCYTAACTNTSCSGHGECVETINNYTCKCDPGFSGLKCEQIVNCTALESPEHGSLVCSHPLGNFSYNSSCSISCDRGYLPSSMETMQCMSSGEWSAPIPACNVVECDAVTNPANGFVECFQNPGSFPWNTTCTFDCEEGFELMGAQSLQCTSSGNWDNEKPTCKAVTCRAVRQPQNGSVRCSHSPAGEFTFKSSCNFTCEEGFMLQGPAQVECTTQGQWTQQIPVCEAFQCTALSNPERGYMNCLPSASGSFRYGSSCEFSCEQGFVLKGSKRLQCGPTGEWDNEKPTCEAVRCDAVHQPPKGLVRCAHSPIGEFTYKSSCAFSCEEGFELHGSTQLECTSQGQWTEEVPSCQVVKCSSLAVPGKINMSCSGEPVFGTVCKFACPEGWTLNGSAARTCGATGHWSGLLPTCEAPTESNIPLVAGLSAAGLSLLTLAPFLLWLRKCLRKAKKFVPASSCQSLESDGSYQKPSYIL
structure (smiles),measurement,setting,value
OCC(F)(F)OC(F)(F)C(F)(F)OC(F)(F)C(F)(F)OC(F)(F)F,AC50,[1],36.1 µM (active) and 50.3 µM (active)
same,AC50,[2],22.3 µM (active) and 42.2 µM (active)
same,outcome,[3],inactive
same,outcome,[4],inactive
same,AC50,[5],30000 nM (active)
same,outcome,[6],inactive
same,outcome,[7],inactive
same,AC50,[8],15.5 µM (active) and 26.1 µM (active)
same,outcome,[9],inactive
same,outcome,[10],inactive
same,outcome,[11],inactive
same,outcome,[12],inactive
same,outcome,[13],inactive
same,AC50,[14],32200 nM (active)
same,outcome,[14],inactive
same,outcome,[15],inactive
same,AC50,[16],46.3 µM (active) and 55.2 µM (active)
same,outcome,[17],inactive
same,AC50,[18],45.4 µM (active) and 14.5 µM (active)
same,AC50,[19],31.5 µM (active) and 49.7 µM (active)
O=C(O)C(F)(F)C(F)(F)C(=O)O,outcome,[1],inactive
same,outcome,[2],inactive
same,outcome,[3],inactive
same,outcome,[4],inactive
same,outcome,[5],inactive
same,outcome,[6],inactive
same,outcome,[7],inactive
same,outcome,[8],inactive
same,outcome,[9],inactive
same,outcome,[10],inactive
same,outcome,[11],inactive
same,outcome,[12],inactive
same,outcome,[13],inactive
same,outcome,[15],inactive
same,outcome,[16],inactive
same,outcome,[17],inactive
same,outcome,[18],inactive
same,outcome,[20],inactive
same,outcome,[19],inactive
N#Cc1c(-c2ccc(Cl)cc2)[nH]c(C(F)(F)F)c1Br,AC50,[1],6.03 µM (active)
same,AC50,[2],796 nM (active)
same,outcome,[3],inactive
same,outcome,[4],inactive
same,outcome,[5],inactive
same,outcome,[6],inactive
same,outcome,[7],inactive
same,AC50,[8],393 nM (active)
same,AC50,[9],573 nM (active)
same,AC50,[10],585 nM (active)
same,outcome,[11],inactive
same,outcome,[13],inactive
same,outcome,[14],inactive
same,outcome,[15],inactive
same,outcome,[16],inactive
same,AC50,[17],7110 nM (active)
same,AC50,[18],169 nM (active)
same,AC50,[19],324 nM (active)
